Sampled rows, rich in hits. Any-hit rate of the full collection: about 1.7%.
ABCB6 inh 2 = ABCB6 transporter inhibitors, primary screen, K562-ABCB6 cells, flow cytometry, MLPCN library; ATP-binding cassette sub-family B member 6 (Homo sapiens), Q9NP58; K562-ABCB6 porphyrin accumulation, 1 h; hits give low values; fluorescence ratio to DMSO, % at 10 µM; 0.19% of 360,000 active; AID 602162, 2011;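 active = fluorescence ratio to DMSO below 75%, the collection mean minus 3 SD; inconclusive = too few cells collected in the well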;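 also: signal is porphyrin accumulated inside mitochondria; 100% equals median channel fluorescence of DMSO control wells; lower ratio means ABCB6 inhibition with less porphyrin fluorescence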
Myeloid diff 2 = induction of myeloid progenitor differentiation, primary screen, cell-based, flow cytometry, MLPCN library; ER-HoxA9 myeloid progenitors, lysozyme-GFP differentiation; 1% of 360,000 active; calls only at 10 µM;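 active = normalized GFP-positive differentiation at or above the plate's own cutoff, the solvent-only control mean plus 3 SD; inconclusive = no clear call, values can overlap the other calls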;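 also: cells exposed to compound for four days before flow analysis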
TLR4 MyD88 comp = inhibitors of TLR4-MyD88 association in cells, primary screen, cell-based, HeLa CL3-4, BLA complementation, FRET ratio. 0.18% of 200,000 active. inhibition, % at 8.4 µM. HeLa CL3-4 TLR4/MyD88 BLA complementation. AID 861, 2007; in the data active = inhibition above about 25%;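 also: 0% = vehicle and 100% = reference inhibitor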
TLR9-MyD88 inh = inhibitors of TLR9-MyD88 association in cells, primary screen, cell-based, CHO, BLA complementation, fluorescence; CCF4 FRET ratio; AID 504734, 2011; Toll-like receptor 9 (Homo sapiens) + Myeloid differentiation primary response protein …; 0.21% of 340,000 active; inhibition, % at 4.98 µM;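 active = inhibition above the mean over all tested compounds plus 3 SD, cut at about 21% in these data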;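 also: 0% = DMSO only wells and 100% = clavulanate BLA inhibitor control wells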
NOD2-RIPK2 inh = NOD2-RIPK2 binding disruptors in cells, primary screen, fluorescence, CHO cells, BLA complementation; 0.38% of 360,000 active; Receptor-interacting serine/threonine-protein kinase 2 (Homo sapiens), O43353; inhibition, % at 4.98 µM; AID 624267, 2012; CCF4 ratio; in the data active = inhibition above about 21%;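 also: 0% = vehicle only and 100% = reference blocker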
An asterisk follows results filed as active; i = inactive; ? = inconclusive; . = no result shown; + = active, no number.

SMILES	ABCB6 inh 2	Myeloid diff 2	TLR4 MyD88 comp	TLR9-MyD88 inh	NOD2-RIPK2 inh
O=[N+]([O-])/C=C/c1c(Cl)cccc1Cl	109.0	+	.	-1.9	4.1
CN1CC=C(c2c[nH]c3ccccc23)CC1	102.0	+	-8.3	-4.7	6.1
COc1cccc(C(c2nnnn2Cc2ccccc2)N2CCC3(CC2)C(=O)NCN3c2ccccc2)c1OC (stereo not drawn)	94.0	i	.	.	0.2
FC(F)(F)c1ccc(-c2ccc3c(c2)CNCc2cnnn2-3)cc1	92.0	i	.	.	3.7
COc1ccc(Cn2c(N)c(C(=O)NCc3ccco3)c3nc4ccccc4nc32)cc1	99.0	+	-24.2	-14.5	-5.5
COc1ccc(OC)c(NC2=NCCCS2)c1	114.0	+	4.2	4.6	-5.7
C[C@]12CCC3C(CC[C@H]4C[C@@H](O)[C@H](O)C[C@]34C)C1CC[C@@H]2O (stereo partly drawn)	99.0	i	.	-8.1	-3.6
O=C1NC(=O)N(c2ccc(Cl)cc2)C(=O)/C1=C/c1coc2ccc(O)cc2c1=O	99.0	+	.	-2.2	-2.8
Nc1c(C(=O)NCc2ccco2)c2nc3ccccc3nc2n1Cc1ccc(F)cc1	98.0	+	-38.9	-2.6	-9.5
N[C@@H](Cc1c[nH]c2ccccc12)c1nnc(SCc2ccc(Cl)cc2)o1	71.0*	i	-21.6	5.6	6.4
CCOC(=O)NC1CCc2cc(OC)c(OC)c(OC)c2-c2ccc(OC)c(=O)cc21 (stereo not drawn)	99.0	.	.	1.4	14.3
O=C(O)C1C2c3ccccc3C(O)C1(C(=O)O)c1ccccc12 (stereo not drawn)	106.0	i	.	-5.2	-2.5
c1ccc2c(CN3CCN(C4CCCCC4)CC3)c[nH]c2c1	120.0	i	5.8	0.0	-1.5
C[C@@H]1CC[C@H]2[C@@H](C)C(=O)O[C@@H]3O[C@@]4(C)CC[C@@H]1[C@]32OO4	109.0	+	.	1.9	-15.0
O=C1NC(=O)N(c2ccccc2)C(=O)/C1=C/c1coc2ccc(O)cc2c1=O	94.0	+	.	-4.9	1.0
C/C=C(\C)C(=O)N[C@@H](c1ccccc1)[C@@H](O)C(=O)O[C@H]1C[C@@]2(O)[C@@H](OC(=O)c3ccccc3)C3[C@](C)(C(=O)[C@H](OC(C)=O)C(=C1C)C2(C)C)[C@@H](O)C[C@H]1OC[C@@]31OC(C)=O (stereo partly drawn)	101.0	+	.	.	2.6
O=C(NCC1=C(c2ccc3ccccc3c2)C[C@@H]2CC[C@H]1N2Cc1ccco1)c1nccs1	101.0	i	.	-2.9	-3.5
N#CC(C#N)=Cc1ccc(N2CCOCC2)cc1	100.0	i	.	-2.6	-8.4
CSc1ccc(C(=O)C2CCCN(Cc3cnc(SC)nc3)C2)cc1 (stereo not drawn)	89.0	i	-5.6	-4.4	2.7
COc1cc2c(c(OC)c1OC)-c1ccc(SC)c(=O)cc1C(NC(C)=O)CC2 (stereo not drawn)	105.0	.	.	-7.0	5.3
N#C/C(=C\c1ccc(O)cc1)C(=O)O (tested in a mixture with another compound)	108.0	+	.	-4.8	-7.6
Cc1cccc(OCCn2cccc2/C=C2/C(=O)NC(=O)N(Cc3ccco3)C2=O)c1	97.0	i	.	.	-5.6
CC(C)C[C@H]1C(=O)N2CCCC2[C@]2(O)O[C@](NC(=O)[C@@H]3C=C4c5cccc6[nH]cc(c56)CC4N(C)C3)(C(C)C)C(=O)N12 (stereo partly drawn)	123.0	i	4.0	-1.3	-3.0
CN1C[C@H](CO)C=C2c3cccc4[nH]cc(c34)C[C@H]21	109.0	i	-1.6	-1.6	-3.7
c1ccc2c(CN3CCCCCCC3)c[nH]c2c1	100.0	+	10.4	-1.3	-5.8
SMILES	ABCB6 inh 2	Myeloid diff 2	TLR4 MyD88 comp	TLR9-MyD88 inh	NOD2-RIPK2 inh
COc1ccc2c(c1)[nH]c1c(C)nccc12	97.0	i	.	3.5	-5.5
O=C1NC(=O)N(c2ccccc2)C(=O)/C1=C/c1ccoc1	95.0	i	-5.0	-1.9	-2.5
CCC(C)NC(=O)CCC(=O)OC1O[C@H]2OC3(C)CC[C@H]4[C@H](C)CCC(C1C)C24OO3 (stereo partly drawn)	100.0	?	.	1.6	-1.3
Cc1cc(/C=C2\C(=O)NC(=O)N(c3ccc(Cl)cc3)C2=O)c(C)n1-c1cccc(C(=O)O)c1	97.0	i	.	-0.9	-1.0
C[n+]1ccc(-c2ccccc2)c2ccccc21	96.0	+	.	-0.8	-2.6
O=C1NCN(c2ccccc2)C12CCN(C(CCc1ccccc1)c1nnnn1C1CCCC1)CC2 (stereo not drawn)	95.0	i	.	.	-7.4
O=C1NCN(c2ccccc2)C12CCN(C(c1ccccc1OC(F)(F)F)c1nnnn1C1CCCC1)CC2 (stereo not drawn)	97.0	i	.	.	4.6
O=C1NC(=O)N(Cc2ccco2)C(=O)/C1=C\c1cccn1CCOc1ccc(Cl)cc1	122.0	+	-2.0	2.3	-3.3
CN(C)c1ccc(/C=C/c2cc[n+](C)c3ccccc23)cc1	832.0	?	0.7	-3.3	-12.3
CC(=O)C1C(N2CC2)CC2C3CC=C4CC(O)CCC4(C)C3CCC21C (stereo not drawn)	100.0	i	.	-3.4	-10.2
COC(=O)C1=C(c2ccc(F)cc2OCc2ccccc2)C[C@@H]2CC[C@H]1N2C(=O)NCc1ccccc1Cl	95.0	+	.	-6.5	-10.6
COc1cc(C=NNC(=S)Nc2ccc(S(=O)(=O)N3CCCCC3)cc2)cc(OC)c1OC	93.0	i	.	6.4	-10.9
COc1ccc(OC)c(NC2=NCCS2)c1	101.0	i	18.4	-6.8	4.6
CC1=C[C@@H]2c3cccc4[nH]cc(c34)C[C@H]2N(C)C1	146.0	+	.	3.9	-3.2
CCn1ccnc1CN1CCCC(C(=O)c2ccc(SC)cc2)C1 (stereo not drawn)	182.0	+	5.2	6.2	1.6
COc1ccc2c3c([nH]c2c1)C(C)=NCC3	154.0	+	6.6	-1.0	2.4
CC(C)[C@H]1C(=O)N2CCC[C@H]2[C@]2(O)O[C@](NC(=O)[C@@H]3C=C4c5cccc6[nH]cc(c56)C[C@H]4N(C)C3)(C(C)C)C(=O)N12	122.0	+	-0.5	0.7	-1.9
COC(=O)C1=C(c2cccc(OCc3ccccc3)c2)C[C@@H]2CC[C@H]1N2C(=O)NCc1ccc(N(C)C)cc1	88.0	+	.	-0.8	-2.2
C=CCn1c(=O)c(C=Nc2cccc([N+](=O)[O-])c2)c(O)n(CCCC)c1=O	100.0	+	9.1	1.8	-5.1
